Measurements reported in PubChem BioAssay AID977630 (Broad Institute, 2014).
Out of some 1,600 compounds screened, fewer than 10 were called active. About 48% were inconclusive and are not listed.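 The calls were made as follows: active = Normal-ribosome green reporter loss at least double humanized-ribosome red reporter loss, with overall culture growth inhibition under a set limit; inconclusive = no clear call, values can overlap the other calls; inactive = the rest.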 Not all results are given here. Entries with a potency or affinity are not part of this list.

Test: E. coli growth inhibition, wild-type GFP versus H38 humanized RFP strain – H38 mutant RFP vs wild-type GFP, cherry-pick, dose response (AID 977630)
Details: mixed culture, 24 h; series mostly up to 50 µM

outcome, inactive:
CCN(CC)CC(=O)Nc1sc2c(c1C(=O)c1ccccc1OC)CCC2
O=S(=O)(Cc1ccco1)Cc1nc(-c2ccc(Cl)cc2)cs1
Cc1ccccc1NS(=O)(=O)c1cc(C(=O)NCCC2=CCCCC2)ccc1C
Cc1c(CCOC(=O)C23CC4CC(CC(C4)C2)C3)sc[n+]1Cc1ccccc1
O=C(CSc1nnc(-c2ccccc2F)n1C1CC1)Nc1cccnc1Cl
CSc1ccc(CN(C)CC(=O)NC(C)c2ccccc2)cc1 (stereo not given)
COc1cc[n+]([O-])cc1[N+](=O)[O-]
COc1ccc(OC2C(=O)N(Cc3ccc4c(c3)OCO4)C2c2sccc2C)cc1 (stereo not given)
COc1ccc(C(=O)C[n+]2ccc3c(c2)nc(-c2cc(OC)c(OC)cc2OC)n3C)cc1
c1coc(CSc2ncnc3c2oc2ccccc23)c1
COc1cccc(SCC(=O)N2CCN(c3ccccc3)CC2)c1
COc1ccc(C(=O)CSc2nc3ccccc3n2CC(=O)c2ccccc2)cc1
O=C(Nc1cscc1S(=O)(=O)c1ccccc1)c1ccccc1Cl
CC1Cc2ccccc2N1C(=O)CN1C(=O)NC(C)(CCc2ccccc2)C1=O (stereo not given)
O=C(COC(=O)c1ccc(O)cc1)Nc1ccccc1
O=S(=O)(NC1c2cccc3cccc(c23)C1Sc1ncccn1)c1ccccc1 (stereo not given)
O=[N+]([O-])c1ccc(/C=C/c2ccc3cccc([N+](=O)[O-])c3n2)cc1
Cc1cc(C(=O)Nc2ccc(Cl)cc2)c(C)n1Cc1cccs1
CCCCOc1ccc(-c2nnn(CCC(=O)N3CCOCC3)n2)cc1
Cc1ccnc(NS(=O)(=O)c2ccc(NC(=O)c3ccc4c(c3)OCCO4)cc2)n1
CN1N=C2c3ccccc3CCC2C1c1ccc(F)cc1 (stereo not given)
COc1ccc(-c2nc(NC(C)=O)sc2-c2ccccc2)cc1
Nc1ccccc1Sc1c[nH]c2ccccc12
CCc1cccc(CC)c1NC(=O)Cn1c(-c2ccc(F)cc2)noc1=O
Cc1ccc(C)c(N2CCN(C(=O)CCS(=O)(=O)c3ccc4c(c3)oc(=O)n4C)CC2)c1
CCOC(=O)c1cc2nc(-c3ccccc3)cc(C)n2n1
O=C(NCc1ccccc1)C1C(=O)Nc2ccccc2C(=O)N1c1ccc2c(c1)OCCO2 (stereo not given)
CSc1ccccc1NC(=O)CN(c1cccc(C)c1)S(C)(=O)=O
CC(OC(=O)COc1ccccc1)C(=O)NC1CCCC1 (stereo not given)
O=S(=O)(c1ccc(Cl)cc1)N1CCN=C1SCc1cccc(Cl)c1
